Among the data in PubChem BioAssay AID709 (SRMLSC, 2007) are fluorescence fold increase values, retold here.

Out of some 65,000 compounds screened, about 3,600 (5.5%) were called active. Shown is part of a subset that was picked to be rich in actives. A number with no mark means an inactive call.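 The calls were made as follows: active = at 10 µM, mean starting fluorescence two-fold or more over control wells; inactive = the rest.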

The test in a line: intrinsic fluorescence of library compounds, ex339/em460 – biochemical, MLSMR library, data from DPM-DC assay, artefact control, profiling panel (AID 709).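 Also: signal is the first read of a kinetic run.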 The note with it: compound autofluorescence, ex339/em460 nm, NADH buffer; at 10 µM; active compounds read high.
Consider `CCOC(=O)c1c(-c2ccccc2)oc2ccc(OC(=O)N(C)C)cc12`, for which the fluorescence fold increase was 3.72 (active).

`O=C(O)C1CSC(c2cccnc2)N1` (stereo not given): the fluorescence fold increase was 1.05.

`CCC/C(=N\O)c1c[nH]c2ccccc12`: the fluorescence fold increase is 1.08.

For the molecule `COC(=O)COc1cc(C)cc2oc(=O)c3c(c12)CCCC3`, the fluorescence fold increase was 2.2 (active).

`CN1CCN(C(=O)COc2ccc(C(C)(C)C)cc2Br)CC1`: the fluorescence fold increase was 1.12.

Regarding `CCOC(=O)c1c(C)c(C(=O)N2CCC3(CC2)OCCO3)c(C)n1CC`, the fluorescence fold increase was 1.05.

With `OC(CNC1CCCCC1)c1ccccc1` (stereo not given), the fluorescence fold increase was 1.04.

Turning to `CCc1cccc2c(C#N)cn(CC(=O)N3CCOCC3)c12`, the fluorescence fold increase was 1.27.

For the molecule `CCOC(=O)c1c(N)n(Cc2ccccc2)c2nc3ccccc3nc12`, the fluorescence fold increase was 4.96 (active).

In the case of `O=C(c1cc(-c2ccncc2)nc2ccccc12)N1CCC2(CC1)OCCO2`, the fluorescence fold increase was 1.11.

Regarding `Cc1cccc(-n2c(C)nc3cc(C(=O)N4CCC5(CC4)OCCO5)ccc32)c1`, the fluorescence fold increase was 1.13.

`COc1ccc(C(=O)CC2C(=O)N(C)C(=O)N(C)C2=O)cc1`: the fluorescence fold increase was 1.08.

Regarding `CC1=C(C(=O)Nc2ccccc2)SCCO1`, the fluorescence fold increase was 1.08.

For the molecule `O=C(c1cc2nc(-c3ccccc3)cc(-c3ccccc3)n2n1)N1CCC2(CC1)OCCO2`, the fluorescence fold increase was 2.35 (active).

As for `CCOC(=O)C(O)(c1ccc(NC(=O)c2ccco2)c(OC)c1)C(F)(F)F` (stereo not given), the fluorescence fold increase was 1.11.

As for `COc1ccc(CCn2c(O)c(C=NC3CC3)c(=O)[nH]c2=O)cc1OC`, the fluorescence fold increase was 1.06.

Take `CCOC(=O)CC1=C(C(=O)OCC)C2(C(=O)N1)C(C(=O)OC)=C(N)Oc1ccccc12` (stereo not given): the fluorescence fold increase is 1.12.

As for `N[C@@H](Cc1c[nH]c2ccccc12)c1nnc(SCc2c(F)cccc2Cl)o1`, the fluorescence fold increase was 1.15.

In the case of `CC1(C)C(c2ccccc2)=NC(c2cccnc2)=[N+]1[O-]`, the fluorescence fold increase is 1.1.

As for `CCOC(=O)C1=C(C)OC(N)=C(C(=O)OC)C12C(=O)Nc1ccc(Br)cc12` (stereo not given), the fluorescence fold increase was 1.1.
